Experimental data: the supplement of paper PMC8728848
The entries come from a sample that favours the strongest signals as a whole.

Legend:
Experiment in all cases: glycan array binding signal (z-score within array); higher = stronger binding
Conditions in all cases: glycan notation: IUPAC condensed, linker removed
[1] = biological target: Fuc(a1-2)Gal(b1-3)[Fuc(a1-4)]GlcNAc(b1-2)Man(a1-3)[Fuc(a1-2)Gal(b1-3)[Fuc(a1-4)]GlcNAc(b1-2)Man(a1-3)]Man(b1-4)GlcNAc(b1-4)GlcNAc
How it was run: (§1)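 Glycan array binding is given as a within-array Z-score, which can be read as non-binding when negative. The arrays, 3228 of them, came from the Consortium for Functional Glycomics database and were retained only where the protein sequence was available. Z-scores were averaged across arrays of the same protein sequence at different concentrations or buffers and across linkers.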

[2] = biological target: Fuc(a1-2)[Gal(a1-3)]Gal(b1-4)GlcNAc(b1-3)GalNAc
How it was run: as §1

[3] = biological target: Fuc(a1-2)[Gal(a1-3)]Gal(b1-4)GlcNAc(b1-6)GalNAc
How it was run: as §1

[4] = biological target: Fuc(a1-2)[Gal(a1-4)]Gal(b1-4)GlcNAc
How it was run: as §1

[5] = biological target: Fuc(a1-2)[GalNAc(a1-3)]Gal(b1-3)GlcNAc(b1-2)Man(a1-3)[Fuc(a1-2)[GalNAc(a1-3)]Gal(b1-3)GlcNAc(b1-2)Man(a1-6)]Man(b1-4)GlcNAc(b1-4)[Fuc(a1-6)]GlcNAc
How it was run: as §1

[6] = biological target: Fuc(a1-2)[GalNAc(a1-3)]Gal(b1-4)[Fuc(a1-3)]GlcNAc(b1-3)GalNAc
How it was run: as §1

[7] = biological target: Fuc(a1-3)[Gal(b1-4)]GlcNAc(b1-3)Gal(b1-3)[Fuc(a1-4)]GlcNAc
How it was run: as §1

[8] = biological target: Fuc(a1-3)[Gal(b1-4)]GlcNAc(b1-3)Gal(b1-4)[Fuc(a1-3)]GlcNAc(b1-3)Gal(b1-4)[Fuc(a1-3)]GlcNAc
How it was run: as §1

[9] = biological target: Fuc(a1-3)[Gal3S(b1-4)]GlcNAc6S
How it was run: as §1

[10] = biological target: Fuc(a1-4)GlcNAc
How it was run: as §1

[11] = biological target: Gal(a1-3)Gal(b1-4)GlcNAc
How it was run: as §1

[12] = biological target: Gal(a1-4)Gal(b1-3)GlcNAc(b1-2)Man(a1-3)[Gal(a1-4)Gal(b1-3)GlcNAc(b1-2)Man(a1-6)]Man(b1-4)GlcNAc(b1-4)GlcNAc
How it was run: as §1

[13] = biological target: Gal(b1-3)Gal(b1-4)GlcNAc
How it was run: as §1

[14] = biological target: Gal(b1-3)GalNAc(b1-3)Gal
How it was run: as §1

[15] = biological target: Gal(b1-3)GalNAc(b1-4)Gal(b1-4)Glc
How it was run: as §1

[16] = biological target: Gal(b1-3)GlcNAc(b1-3)Gal(b1-4)Glc
How it was run: as §1

[17] = biological target: Gal(b1-3)GlcNAc(b1-3)Gal(b1-4)GlcNAc
How it was run: as §1

[18] = biological target: Gal(b1-3)GlcNAc(b1-3)Gal(b1-4)GlcNAc(b1-2)Man(a1-3)[Gal(b1-3)GlcNAc(b1-3)Gal(b1-4)GlcNAc(b1-2)Man(a1-6)]Man(b1-4)GlcNAc(b1-4)GlcNAc
How it was run: as §1

[19] = biological target: Gal(b1-3)GlcNAc(b1-3)Gal(b1-4)GlcNAc(b1-2)[Gal(b1-3)GlcNAc(b1-3)Gal(b1-4)GlcNAc(b1-6)]Man(a1-6)[Gal(b1-3)GlcNAc(b1-3)Gal(b1-4)GlcNAc(b1-2)Man(a1-3)]Man(b1-4)GlcNAc(b1-4)[Fuc(a1-6)]GlcNAc
How it was run: as §1

[20] = biological target: Gal(b1-3)GlcNAc(b1-3)Gal(b1-4)GlcNAc(b1-3)Gal(b1-4)GlcNAc(b1-2)[Gal(b1-3)GlcNAc(b1-3)Gal(b1-4)GlcNAc(b1-3)Gal(b1-4)GlcNAc(b1-6)]Man(a1-6)[Gal(b1-3)GlcNAc(b1-3)Gal(b1-4)GlcNAc(b1-3)Gal(b1-4)GlcNAc(b1-2)Man(a1-3)]Man(b1-4)GlcNAc(b1-4)[Fuc(a1-6)]GlcNAc
How it was run: as §1

[21] = biological target: Gal(b1-3)GlcNAc(b1-3)Gal(b1-4)GlcNAc(b1-6)[Gal(b1-3)GlcNAc(b1-3)]Gal(b1-4)Glc
How it was run: as §1

[22] = biological target: Gal(b1-3)GlcNAc6S
How it was run: as §1

[23] = biological target: Gal(b1-3)[Fuc(a1-4)]GlcNAc(b1-3)Gal(b1-3)[Fuc(a1-4)]GlcNAc
How it was run: as §1

[24] = biological target: Gal(b1-3)[Neu5Ac(a2-6)]GlcNAc(b1-4)Gal(b1-4)Glc
How it was run: as §1

[25] = biological target: Gal(b1-4)GlcNAc(b1-2)Man(a1-3)[Man(a1-6)]Man(b1-4)GlcNAc(b1-4)GlcNAc
How it was run: as §1

[26] = biological target: Gal(b1-4)GlcNAc(b1-2)[Gal(b1-4)GlcNAc(b1-4)]Man(a1-3)[Gal(b1-4)GlcNAc(b1-2)[Gal(b1-4)GlcNAc(b1-6)]Man(a1-6)]Man(b1-4)GlcNAc(b1-4)GlcNAc
How it was run: as §1

[27] = biological target: Gal3S(b1-4)GlcNAc
How it was run: as §1

[28] = biological target: Gal6S(b1-3)GlcNAc6S
How it was run: as §1

[29] = biological target: GalNAc(a1-3)GalNAc
How it was run: as §1

[30] = biological target: GalNAc(a1-3)GalNAc(b1-3)Gal(a1-4)Gal(b1-4)GlcNAc
How it was run: as §1

[31] = biological target: GalNAc(b1-4)GlcNAc(b1-3)GalNAc(b1-4)GlcNAc
How it was run: as §1

[32] = biological target: GalNAc3S(b1-4)[Fuc(a1-3)]GlcNAc
How it was run: as §1

[33] = biological target: Glc(a1-4)Glc
How it was run: as §1

[34] = biological target: GlcNAc(b1-2)[GlcNAc(b1-6)]Man(a1-6)[GlcNAc(b1-4)][GlcNAc(b1-2)Man(a1-3)]Man(b1-4)GlcNAc(b1-4)GlcNAc
How it was run: as §1

[35] = biological target: GlcNAc(b1-3)Gal(b1-4)GlcNAc(b1-3)Gal(b1-4)GlcNAc(b1-3)Gal(b1-4)GlcNAc(b1-2)[GlcNAc(b1-3)Gal(b1-4)GlcNAc(b1-3)Gal(b1-4)GlcNAc(b1-3)Gal(b1-4)GlcNAc(b1-6)]Man(a1-6)[GlcNAc(b1-3)Gal(b1-4)GlcNAc(b1-3)Gal(b1-4)GlcNAc(b1-3)Gal(b1-4)GlcNAc(b1-2)Man(a1-3)]Man(b1-4)GlcNAc(b1-4)[Fuc(a1-6)]GlcNAc
How it was run: as §1

[36] = biological target: GlcNAc(b1-3)Gal(b1-4)GlcNAc(b1-6)[GlcNAc(b1-3)Gal(b1-3)]GalNAc
How it was run: as §1

[37] = biological target: GlcNAc(b1-3)GalNAc
How it was run: as §1

[38] = biological target: GlcNAc(b1-3)Man
How it was run: as §1

[39] = biological target: GlcNAc(b1-3)[GlcNAc(b1-4)][GlcNAc(b1-6)]GlcNAc
How it was run: as §1

[40] = biological target: GlcNAc(b1-4)GlcNAc(b1-4)GlcNAc
How it was run: as §1

[41] = biological target: Kdn(a2-3)Gal(b1-3)GlcNAc
How it was run: as §1

[42] = biological target: Man(a1-2)Man(a1-2)Man(a1-3)Man
How it was run: as §1

[43] = biological target: Neu5Ac(a2-3)Gal(b1-3)GalNAc
How it was run: as §1

[44] = biological target: Neu5Ac(a2-3)Gal(b1-3)GlcNAc(b1-6)GalNAc
How it was run: as §1

[45] = biological target: Neu5Ac(a2-3)Gal(b1-3)[Neu5Ac(a2-6)]GlcNAc(b1-3)[Fuc(a1-3)[Gal(b1-4)]GlcNAc(b1-6)]Gal(b1-4)Glc
How it was run: as §1

[46] = biological target: Neu5Ac(a2-3)Gal(b1-4)Glc
How it was run: as §1

[47] = biological target: Neu5Ac(a2-3)Gal(b1-4)[Fuc(a1-3)]GlcNAc(b1-3)Gal(b1-4)GlcNAc
How it was run: as §1

[48] = biological target: Neu5Ac(a2-6)Gal(b1-4)GlcNAc(b1-2)Man(a1-6)[Gal(b1-4)GlcNAc(b1-2)Man(a1-3)]Man(b1-4)GlcNAc(b1-4)GlcNAc
How it was run: as §1

[49] = biological target: Neu5Ac(a2-6)Gal(b1-4)GlcNAc(b1-2)[Neu5Ac(a2-6)Gal(b1-4)GlcNAc(b1-6)]Man(a1-6)[Neu5Ac(a2-6)Gal(b1-4)GlcNAc(b1-2)Man(a1-3)][GlcNAc(b1-4)]Man(b1-4)GlcNAc(b1-4)GlcNAc
How it was run: as §1

[50] = biological target: Neu5Ac(a2-6)Gal(b1-4)GlcNAc(b1-3)Gal(b1-4)GlcNAc(b1-3)Gal(b1-4)GlcNAc
How it was run: as §1

[51] = biological target: Neu5Ac(a2-6)GalNAc(b1-4)GlcNAc
How it was run: as §1

[52] = biological target: Neu5Ac(a2-8)Neu5Ac
How it was run: as §1

[53] = biological target: Neu5Gc(a2-3)Gal(b1-3)GlcNAc
How it was run: as §1

B1: B160 (Bifidobacterium sp) (protein)
chain: MVSHNKRIVAALAAVAAMGIGLAGCGGSDTAGDTKSGSDGGVVNITYMHRLPDSEGMTLVNDIVAKWNKEHPNIQVKATKFDGNAADMIKKLETDVKAGNAPDLAQVGYAEVPEVFTKGLLQDVTDEAAKYKDDFASGPFALMQVDGKTYGLPQDTGPLTYFYNAAEFEKLGITVPKTADELIETAKKTAAQGKYIMTFTPDEAMMMMSGQAGASGPWYKVDGNSWVVNTQTKGSKAVADVYQQLIDNKAALTNPRWDASFDNSIQSGQLIGTVAAAWEAPLFIDSAGGTGAGEWKVTQLGDWFGNGTKTGANGGSGVAVLKGSKHPAEAMEFLDWFNTQVDDLVSQGLVVAATTADAKTPQKWSDYFSGQDVMAEFKTANDNMGDFTYMPGFSAVGAAMKQTAAKAADGSAKVSDVFDTAQKTSVDTLKNLGLSVKE
glycan array binding signal (z-score) [1]: -0.134 | glycan array binding signal (z-score) [2]: -0.168 | glycan array binding signal (z-score) [3]: -0.163 | glycan array binding signal (z-score) [4]: -0.15 | glycan array binding signal (z-score) [5]: -0.126 | glycan array binding signal (z-score) [6]: -0.135 | glycan array binding signal (z-score) [7]: -0.164 | glycan array binding signal (z-score) [8]: -0.14 | glycan array binding signal (z-score) [9]: -0.145 | glycan array binding signal (z-score) [10]: -0.176 | glycan array binding signal (z-score) [11]: -0.166 | glycan array binding signal (z-score) [12]: -0.093 | glycan array binding signal (z-score) [13]: 11.7 | glycan array binding signal (z-score) [14]: 6.25 | glycan array binding signal (z-score) [15]: 8.55 | glycan array binding signal (z-score) [16]: 4.36 | glycan array binding signal (z-score) [17]: 4.98 | glycan array binding signal (z-score) [18]: 5.11 | glycan array binding signal (z-score) [19]: 8.35 | glycan array binding signal (z-score) [20]: 6.21 | glycan array binding signal (z-score) [21]: 5.45 | glycan array binding signal (z-score) [22]: 6.55 | glycan array binding signal (z-score) [23]: -0.141 | glycan array binding signal (z-score) [24]: 6.71 | glycan array binding signal (z-score) [25]: -0.176 | glycan array binding signal (z-score) [26]: -0.18 | glycan array binding signal (z-score) [27]: -0.172 | glycan array binding signal (z-score) [28]: -0.179 | glycan array binding signal (z-score) [29]: -0.173 | glycan array binding signal (z-score) [30]: -0.166 | glycan array binding signal (z-score) [31]: -0.191 | glycan array binding signal (z-score) [32]: -0.117 | glycan array binding signal (z-score) [33]: -0.177 | glycan array binding signal (z-score) [34]: -0.149 | glycan array binding signal (z-score) [35]: -0.094 | glycan array binding signal (z-score) [36]: -0.164 | glycan array binding signal (z-score) [37]: -0.154 | glycan array binding signal (z-score) [38]: -0.156 | glycan array binding signal (z-score) [39]: -0.174 | glycan array binding signal (z-score) [40]: -0.167 | glycan array binding signal (z-score) [41]: -0.172 | glycan array binding signal (z-score) [42]: -0.159 | glycan array binding signal (z-score) [43]: -0.204 | glycan array binding signal (z-score) [44]: -0.161 | glycan array binding signal (z-score) [45]: -0.173 | glycan array binding signal (z-score) [46]: -0.173 | glycan array binding signal (z-score) [47]: -0.165 | glycan array binding signal (z-score) [48]: -0.136 | glycan array binding signal (z-score) [49]: -0.14 | glycan array binding signal (z-score) [50]: -0.145 | glycan array binding signal (z-score) [51]: -0.167 | glycan array binding signal (z-score) [52]: -0.174 | glycan array binding signal (z-score) [53]: -0.189
